Experimental data as given in PubChem BioAssay (Tox21).
Records with an inconclusive call do not appear. Calls of active or inactive are those of the source. Unless noted, calls follow the shape of the full dose curve.

How the values were obtained:
[1] = qHTS assay to identify small molecule agonists of the peroxisome proliferator-activated receptor delta (PPARd) signaling pathway - cell viability counter screen (AID 743211; active = well fitted curve in the direction sought with a large enough effect in the repeat runs; an effect the other way counts as inactive or inconclusive; also: nearly all actives have a fitted effect of over 55% in size)
Outline: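 Counter screen for cytotoxicity run in parallel with the PPARd reporter screen. Beta-lactamase reporter HEK293H cells exposed to compounds 17 h; ATP-based CellTiter-Glo luminescence quantified viability.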

[2] = target: Peroxisome proliferator-activated receptor delta (Homo sapiens) (UniProt Q03181); assay: qHTS assay to identify small molecule agonists of the peroxisome proliferator-activated receptor delta (PPARd) signaling pathway (AID 743212)
Outline: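 Quantitative high-throughput agonist screen in a HEK293H beta-lactamase reporter line under UAS control. Compounds in DMSO, at 37 C. Fluorescence read after 2 h with FRET substrate at room temperature.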

[3] = target: Peroxisome proliferator-activated receptor delta (Homo sapiens) (UniProt Q03181); assay: qHTS assay to identify small molecule antagonists of the peroxisome proliferator-activated receptor delta (PPARd) signaling pathway (AID 743215; active = well fitted inhibition curve with a large enough effect in the signal ratio in the repeat runs, not every such curve was filed as active; the % refers to the signal ratio;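 also: cells stimulated with agonist L165041 at 300 nM final during compound exposure; series mostly up to about 62 µM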)
Outline: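 Antagonist-mode beta-lactamase reporter screen: HEK293H cells with UAS-bla under PPARd control, stimulated by 300 nM L165041 (final) alongside test compound for 17 h at 37 C, then FRET fluorescence after 2 h substrate incubation.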

[4] = target: Bile acid receptor (Homo sapiens) (UniProt Q96RI1); assay: qHTS assay to identify small molecule antagonists of the farnesoid-X-receptor (FXR) signaling pathway (AID 743217; active = well fitted inhibition curve with a large enough effect in the signal ratio in the repeat runs, not every such curve was filed as active; the % refers to the signal ratio)
Outline: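 Beta-lactamase reporter under UAS control in HEK 293T cells; compound exposure 16 h at 37 °C in the presence of chenodeoxycholic acid (50 uM final); signal from B/G FRET substrate after 2 h at room temperature.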

[5] = qHTS assay to identify small molecule agonists of the farnesoid-X-receptor (FXR) signaling pathway - cell viability counter screen (AID 743218; active = well fitted curve in the direction sought with a large enough effect in the repeat runs; an effect the other way counts as inactive or inconclusive; also: nearly all actives have a fitted effect of over 45% in size)
Outline: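 In GeneBLAzer FXR-UAS-bla HEK 293T cells, compounds act for 16 h at 37 C. Cell viability is then scored in the reporter wells by CellTiter-Glo, 30 min at RT, luminescence.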

[6] = target: Bile acid receptor (Homo sapiens) (UniProt Q96RI1); assay: qHTS assay to identify small molecule agonists of the farnesoid-X-receptor (FXR) signaling pathway (AID 743220; active = well fitted activation curve with a large enough effect in the signal ratio in the repeat runs, not every such curve was filed as active; the % refers to the signal ratio)
Outline: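 Beta-lactamase reporter under UAS control in GeneBLAzer FXR HEK 293T cells (5000/well) measured with LiveBLAzer FRET substrate after 2 h at room temperature. Compound exposure lasted 16 h at 37C.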

[7] = qHTS assay to identify small molecule antagonists of the farnesoid-X-receptor (FXR) signaling pathway - cell viability counter screen (AID 743221; active = well fitted cell-killing curve with a large enough effect in the repeat runs, not every such curve was filed as active; also: nearly all actives have a fitted effect of over 50% in size)
Outline: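 Multiplexed counter screen: viability of FXR-bla HEK 293T cells under agonist stimulation by chenodeoxycholic acid (50 uM, final) and test compound for 16 h at 37 C, measured by CellTiter-Glo luminescence in the reporter wells.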

[8] = target: Vitamin D3 receptor (Homo sapiens) (UniProt P11473); assay: qHTS assay to identify small molecule antagonists of the vitamin D receptor (VDR) signaling pathway (AID 743223; active = well fitted inhibition curve with a large enough effect in the signal ratio in the repeat runs, not every such curve was filed as active; the % refers to the signal ratio)
Outline: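 Cells carrying a VDR-driven beta-lactamase reporter (VDR-bla) were co-treated with compound and 3 nM final 1alpha,25-dihydroxyvitamin D3 for 16 h at 37C; reporter activity was measured as FRET substrate fluorescence after 2 h at room temperature.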

[9] = qHTS assay to identify small molecule agonists of the vitamin D receptor (VDR) signaling pathway - cell viability counter screen (AID 743224; active = well fitted curve in the direction sought with a large enough effect in the repeat runs; an effect the other way counts as inactive or inconclusive; also: series mostly up to about 63 µM; nearly all actives have a fitted effect of over 50% in size)
Outline: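 VDR-bla cell line, quantitative HTS format; 16 h compound incubation (37C, 5% CO2); ATP-based CellTiter-Glo luminescence measured in the reporter assay wells.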

[10] = qHTS assay to identify small molecule antagonists of the vitamin D receptor (VDR) signaling pathway - cell viability counter screen (AID 743225; active = well fitted curve in the direction sought with a large enough effect in the repeat runs; an effect the other way counts as inactive or inconclusive; also: nearly all actives have a fitted effect of over 50% in size)
Outline: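 HEK293T VDR-bla; cpd + 1a,25-(OH)2D3 3 nM final, 16 h 37C/5% CO2; B/G FRET substrate 2 h RT; then CellTiter-Glo 30 min RT, luminescence.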

[11] = qHTS assay to identify small molecule agonists of the NFkB signaling pathway - cell viability counter screen (AID 1159515); also: series mostly up to about 61 µM; nearly all actives have a fitted effect of over 55% in size
Outline: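 Viability in NFkB-bla ME-180 cells was measured by CellTiter-Glo luminescence, 30 min room temperature, in wells already treated 5 hr with compounds and read for reporter FRET.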

[12] = qHTS assay to identify small molecule agonists of the endoplasmic reticulum stress response signaling pathway (AID 1159516; active = well fitted activation curve with a large enough effect in the signal ratio in the repeat runs, not every such curve was filed as active; the % refers to the signal ratio)
Outline: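 ER stress element reporter (bla) in HeLa. 1,500 cells/well, overnight attachment; 5 hr compound; 2 hr RT substrate; dual-emission fluorescence.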

[13] = qHTS assay to identify small molecule agonists of the endoplasmic reticulum stress response signaling pathway - cell viability counter screen (AID 1159517);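 also: HeLa cells carrying an ER stress response element beta-lactamase reporter; series mostly up to about 61 µM; nearly all actives have a fitted effect of over 50% in size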
Outline: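 Counter-screen wells were identical to the reporter wells. Cells were plated at 1,500 per well and dosed for 5 hr, then read for luminescence 30 min after CellTiter-Glo addition.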

[14] = target: Nuclear receptor ROR-gamma (Homo sapiens) (UniProt P51449); assay: qHTS assay to identify small molecule antagonists of the retinoid-related orphan receptor gamma (ROR-gamma) signaling pathway (AID 1159521; active = well fitted curve in the direction sought with a large enough effect in the repeat runs; an effect the other way counts as inactive or inconclusive)
Outline: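 Cells were plated, rested 4 h at 37 C, exposed to compounds for 2 h, then given 1 uM final doxycycline hyclate to induce RORγ expression. After 16 h, ONE-Glo luminescence from the ROR response element reporter was measured.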

[15] = qHTS assay to identify small molecule agonists of the AP-1 signaling pathway - cell viability counter screen (AID 1159525); also: nearly all actives have a fitted effect of over 55% in size
Outline: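 AP-1-bla ME-180 cells in Opti-MEM with 0.5% dialyzed FBS, compound exposure 5 h at 37 C in 15-point titration. Viability read in the same wells as ATP content by CellTiter-Glo luminescence, normalised to tetra-n-octylammonium bromide and DMSO controls.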

[16] = qHTS assay to identify small molecule agonists of the AP-1 signaling pathway (AID 1159526)
[17] = target: Retinoic acid receptor RXR-alpha (Homo sapiens) (UniProt P19793); assay: qHTS assay to identify small molecule agonists of the RXR signaling pathway (AID 1159527); also: nearly all actives have a fitted effect of over 35% in size
Outline: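 Cells plated at 2,000/well, rested 5 hr at 37 C, pin-dosed with DMSO compound solutions, incubated 16 hr, then loaded with B/G FRET substrate for 2 hr at RT before dual-emission fluorescence reading.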

[18] = qHTS assay to identify small molecule antagonists of the peroxisome proliferator-activated receptor delta (PPARd) signaling pathway - cell viability counter screen (AID 743213; active = well fitted curve in the direction sought with a large enough effect in the repeat runs; an effect the other way counts as inactive or inconclusive; also: nearly all actives have a fitted effect of over 50% in size)
Outline: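 Viability counter-screen, qHTS format: PPARd-bla HEK293H, L165041 300 nM final, 17 h compound exposure at 37 C, CellTiter-Glo luminescence after 30 min RT.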

[19] = target: Vitamin D3 receptor (Homo sapiens) (UniProt P11473); assay: qHTS assay to identify small molecule agonists of the vitamin D receptor (VDR) signaling pathway (AID 743222)
Outline: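 Agonist activity measured in VDR-bla reporter cells. Exposure 16 h, 37C, 5% CO2; detection by B/G FRET substrate, 2 h RT.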

[20] = qHTS assay to identify small molecule antagonists of the retinoid-related orphan receptor gamma (ROR-gamma) signaling pathway - cell viability counter screen (AID 1159520; active = well fitted curve in the direction sought with a large enough effect in the repeat runs; an effect the other way counts as inactive or inconclusive; also: nearly all actives have a fitted effect of over 50% in size)
Outline: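 Tet-on ROR gamma CHO cells were given compounds for 2 hr, then doxycycline hyclate at 1 uM final, and incubated 16 hr at 37 C. Viability was measured as ATP content by CellTiter-Glo luminescence.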

Measured: Potency

Vitamin D3 receptor (Homo sapiens), sequence (P11473 whole entry, looked up): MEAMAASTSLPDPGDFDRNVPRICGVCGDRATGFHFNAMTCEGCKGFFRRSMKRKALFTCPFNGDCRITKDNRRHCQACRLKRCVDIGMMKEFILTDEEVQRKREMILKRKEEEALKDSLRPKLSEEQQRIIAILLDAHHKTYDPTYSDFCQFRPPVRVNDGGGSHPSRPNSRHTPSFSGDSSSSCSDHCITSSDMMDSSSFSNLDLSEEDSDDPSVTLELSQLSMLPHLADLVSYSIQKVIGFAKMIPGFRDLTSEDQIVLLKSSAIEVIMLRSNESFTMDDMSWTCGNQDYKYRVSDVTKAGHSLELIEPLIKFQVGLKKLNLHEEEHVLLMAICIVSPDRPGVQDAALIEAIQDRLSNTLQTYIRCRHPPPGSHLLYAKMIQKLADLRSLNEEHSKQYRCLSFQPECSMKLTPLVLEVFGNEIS
Peroxisome proliferator-activated receptor delta (Homo sapiens), sequence (Q03181 whole entry, looked up): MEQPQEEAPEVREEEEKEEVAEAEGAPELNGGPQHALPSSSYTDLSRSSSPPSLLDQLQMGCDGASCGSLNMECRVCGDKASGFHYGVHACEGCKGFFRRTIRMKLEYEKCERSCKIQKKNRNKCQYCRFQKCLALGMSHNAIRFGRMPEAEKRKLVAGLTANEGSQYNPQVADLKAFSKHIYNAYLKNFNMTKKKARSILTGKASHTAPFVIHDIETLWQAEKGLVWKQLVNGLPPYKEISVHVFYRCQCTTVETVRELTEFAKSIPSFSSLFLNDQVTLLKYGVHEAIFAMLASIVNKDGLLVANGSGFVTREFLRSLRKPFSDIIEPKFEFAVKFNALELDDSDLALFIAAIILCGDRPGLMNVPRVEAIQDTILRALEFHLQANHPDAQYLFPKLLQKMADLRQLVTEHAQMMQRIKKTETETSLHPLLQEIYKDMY
Retinoic acid receptor RXR-alpha (Homo sapiens), sequence (P19793 whole entry, looked up): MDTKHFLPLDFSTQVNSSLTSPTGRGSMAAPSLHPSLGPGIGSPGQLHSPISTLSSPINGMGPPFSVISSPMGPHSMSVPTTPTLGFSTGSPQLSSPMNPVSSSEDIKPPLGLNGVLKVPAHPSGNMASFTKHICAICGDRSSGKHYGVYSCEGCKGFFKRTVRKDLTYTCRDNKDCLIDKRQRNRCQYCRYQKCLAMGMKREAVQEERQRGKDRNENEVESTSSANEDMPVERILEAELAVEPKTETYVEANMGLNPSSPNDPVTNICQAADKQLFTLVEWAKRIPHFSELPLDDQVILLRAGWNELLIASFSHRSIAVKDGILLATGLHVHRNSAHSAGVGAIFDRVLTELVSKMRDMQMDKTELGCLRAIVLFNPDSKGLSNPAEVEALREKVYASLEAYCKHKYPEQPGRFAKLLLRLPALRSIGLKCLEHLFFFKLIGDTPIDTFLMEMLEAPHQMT
Bile acid receptor (Homo sapiens), sequence (Q96RI1 whole entry, looked up): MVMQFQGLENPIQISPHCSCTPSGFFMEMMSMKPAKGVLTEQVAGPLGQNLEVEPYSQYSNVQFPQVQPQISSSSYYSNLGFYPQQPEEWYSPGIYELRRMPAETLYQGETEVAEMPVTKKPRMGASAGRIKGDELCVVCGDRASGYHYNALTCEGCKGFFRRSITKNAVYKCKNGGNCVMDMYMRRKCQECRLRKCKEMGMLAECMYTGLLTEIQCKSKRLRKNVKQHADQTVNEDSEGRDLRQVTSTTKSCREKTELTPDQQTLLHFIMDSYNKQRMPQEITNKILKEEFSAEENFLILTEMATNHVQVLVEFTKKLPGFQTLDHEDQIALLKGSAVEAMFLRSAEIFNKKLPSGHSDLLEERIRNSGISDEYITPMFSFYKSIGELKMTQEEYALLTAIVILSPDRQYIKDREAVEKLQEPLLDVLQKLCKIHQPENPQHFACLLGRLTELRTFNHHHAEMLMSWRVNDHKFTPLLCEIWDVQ

C=CC(=O)OCC[N+](C)(C)C
not listed: [18] | [19] | [20]
inactive: all other assays above

O=C1CC2(CCCC2)CC(=O)N1CCNCC1COc2ccccc2O1 (stereo not given)
not listed: [2] | [3] | [15]
inactive: all other assays above

O=C(O)CCC(=O)Nc1ccc(S(=O)(=O)Nc2nccs2)cc1
not listed: [1] | [6] | [15]
inactive: all other assays above

CCCCCCC(=O)c1ccccc1
not listed: [5] | [8] | [10] | [19] | [20]
inactive: all other assays above

CC(=O)c1ccc2ccc3ccccc3c2c1
not listed: [3] | [19] | [20]
inactive: all other assays above

CN(C)c1cc(NC(=O)CNC(C)(C)C)c(O)c2c1C[C@H]1C[C@H]3[C@H](N(C)C)C(=O)C(C(N)=O)=C(O)[C@@]3(O)C(=O)C1=C2O
not listed: [1] | [15]
inactive: all other assays above

CC(C)(C)OC=O
not listed: [2] | [3] | [10] | [15]
inactive: all other assays above

CSC(=O)c1cccc2nnsc12
not listed: [4] | [5] | [6] | [15] | [18]
inactive: all other assays above

CCc1ccc(CC)cc1
not listed: [1] | [2] | [3] | [4] | [6]
inactive: all other assays above

CC[N+](C)(CC)CC
not listed: [1] | [2] | [3] | [8] | [10] | [19]
inactive: all other assays above

CC(=O)Oc1ccc(C(C)=O)cc1
not listed: [5] | [8] | [15] | [18] | [19]
inactive: all other assays above

CCC(=O)OCCOc1ccccc1
not listed: [2] | [3] | [4] | [6] | [9] | [15]
inactive: all other assays above
